Measured values taken from paper PMC4336329 (PLoS ONE, 2015).
The whole screen tested about 310,000 compounds, of which about 14,000 (4.5%) showed an effect of 50% or more. The effect is printed as a negative number. Only a selection was taken, and strong results are over-represented in it overall.

These molecules were tested against human ether-à-go-go-related gene (hERG) potassium channel (human, UniProt Q12809) (assay: primary screen, population patch clamp on CHO cells stably expressing hERG; higher = less effect of the substance).
human ether-à-go-go-related gene (hERG) potassium channel, sequence (Q12809 whole entry, looked up): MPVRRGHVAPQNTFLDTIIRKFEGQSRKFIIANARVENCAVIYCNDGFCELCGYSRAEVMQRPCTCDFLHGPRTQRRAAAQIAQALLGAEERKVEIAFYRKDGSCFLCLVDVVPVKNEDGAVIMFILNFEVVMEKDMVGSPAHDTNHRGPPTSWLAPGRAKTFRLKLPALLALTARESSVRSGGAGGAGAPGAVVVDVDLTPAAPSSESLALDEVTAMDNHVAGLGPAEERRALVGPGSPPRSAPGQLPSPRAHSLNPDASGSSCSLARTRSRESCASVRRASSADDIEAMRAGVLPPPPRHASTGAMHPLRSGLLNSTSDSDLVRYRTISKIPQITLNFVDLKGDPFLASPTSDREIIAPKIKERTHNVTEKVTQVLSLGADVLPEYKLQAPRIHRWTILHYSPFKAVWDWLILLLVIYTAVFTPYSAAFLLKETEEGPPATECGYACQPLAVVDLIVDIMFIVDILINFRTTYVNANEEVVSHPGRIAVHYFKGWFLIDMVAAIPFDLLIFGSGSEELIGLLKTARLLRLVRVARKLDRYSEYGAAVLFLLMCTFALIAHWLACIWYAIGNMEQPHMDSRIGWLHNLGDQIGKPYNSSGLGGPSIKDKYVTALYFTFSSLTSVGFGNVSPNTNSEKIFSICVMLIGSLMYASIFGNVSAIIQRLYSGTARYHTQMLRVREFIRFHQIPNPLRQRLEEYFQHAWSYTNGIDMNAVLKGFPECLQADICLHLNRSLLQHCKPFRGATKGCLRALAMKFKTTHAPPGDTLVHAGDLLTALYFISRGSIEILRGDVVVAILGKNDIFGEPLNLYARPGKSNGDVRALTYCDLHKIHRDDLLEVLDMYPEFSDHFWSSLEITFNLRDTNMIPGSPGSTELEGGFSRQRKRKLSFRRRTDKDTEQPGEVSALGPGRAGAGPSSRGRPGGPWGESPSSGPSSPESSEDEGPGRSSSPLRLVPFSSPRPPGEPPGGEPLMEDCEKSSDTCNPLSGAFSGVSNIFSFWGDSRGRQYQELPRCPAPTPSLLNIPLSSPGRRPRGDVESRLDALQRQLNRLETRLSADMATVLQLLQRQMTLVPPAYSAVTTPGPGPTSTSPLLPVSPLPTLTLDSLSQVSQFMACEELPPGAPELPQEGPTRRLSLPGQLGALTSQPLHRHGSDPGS
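Note: peak tail current of the secondary pulse compared with the same well before compound.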

SMILES	hERG current change (%, negative = inhibition) at 10uM
COc1ccc(NC(=O)c2ccc3ccccc3c2)cc1	11%
Cc1cc(C)c2cc(C(=O)N3CCC(N4CCCCC4)CC3)[nH]c2c1	-69.2%
CN(C)CCOCCOc1ccc(Cl)cc1Br.O=C(O)C(=O)O	-42.6%
CC1(C)Cc2c(sc3nc4n(-c5ccccc5)c(=O)c(CCC(=O)O)nn4c(=O)c23)CO1	12.9%
O=C(CCN1CCN(C/C=C/c2ccccc2)CC1)Nc1cccc(F)c1	-77.9%
COc1ccc(NS(=O)(=O)c2ccc(N3CCOCC3)c(NC(=O)c3ccc(OC)cc3)c2)cc1	-1.38%
CC(C)Cc1ccc(CN2CCCC(NC(=O)c3cnc4ccccn4c3=O)C2)cc1 (centres unmarked)	-71.8%
COc1ccc(N2C(=O)/C(=C/c3ccc(N(C)C)o3)C(=O)NC2=S)cc1	3.28%
CCCCCCC(=O)Nc1c2c(nc3ccccc13)N(C)CC2	-68%
NS(=O)(=O)c1ccc(CCNC(=O)CNCCc2ccccc2)cc1	16.2%
O=C(NC1CC2CCCC(C1)N2C(=O)Nc1ccccc1)c1ccncc1 (centres unmarked)	0.052%
COc1ccccc1Nc1nc(N)nc(CSCCO)n1	15%
COc1ccc2oc(C(=O)OCC(=O)NCC3CCCO3)c(C)c2c1 (centres unmarked)	2.35%
CCCOC(=O)C1=C(C)NC2=C(C(=O)C(C(=O)OC)C(C)C2)C1c1ccc(N(CC)CC)cc1 (centres unmarked)	-5.21%
CCc1c(O)nc(SCC(=O)Nc2nc3ccccc3s2)n(-c2ccc(C)cc2)c1=O	-17.8%
O=C(Nc1ccn(-c2ccccc2)n1)c1ccc(Cl)cc1	-8.56%
O=C(Cn1nnc2ccccc2c1=O)Nc1cc(C(F)(F)F)ccc1N1CCOCC1	-14.5%
CC(C)c1cc(C(=O)N2CCCC(N3CCN(c4ccc(F)cc4)CC3)C2)no1 (centres unmarked)	-72.1%
COC(=O)C1CCN(c2ccc([N+](=O)[O-])cc2[N+](=O)[O-])CC1	-0.88%
COc1ccc(-n2nc3c(N4CCC(C(=O)N5CCC(C)CC5)CC4)nnc(C)c3c2C)cc1	-46.3%
COc1ccc(N2CCN(C(CNC(=O)C(C)(C)C)c3cccnc3)CC2)cc1 (centres unmarked)	-36.7%
O=[N+]([O-])c1ccccc1OCCCCN1CCCCC1	-32.2%
COc1ccc(-c2cc(=O)oc3cc(OC(=O)C4CCCCC4)c(Cl)cc23)cc1	11.2%
O=C(NCCOc1ccc(Cl)cc1)c1ccc2c(c1)OCCO2	-7.8%
N#Cc1cn(-c2ccccc2)nc1-c1ccc2c(c1)OCCO2	11.8%
Cn1c(SCC(=O)N2CCN(c3ccccc3)CC2)nnc1-c1c[nH]c2ccccc12	-50.5%
O=C1NC2NC(=O)N([N+](=O)[O-])C2N1 (centres unmarked)	14.6%
CCn1nc(C(=O)OCC(=O)c2cc(C)n(Cc3cccs3)c2C)c2ccccc2c1=O	7.14%
CC(=O)c1c(C)n(CCCOC(C)C)c2ccc(O)cc12	-30.4%
